Compound activity (PubChem BioAssay)
Rv3671c protease: Rv3671c serine protease inhibitors, primary screen, biochemical, fluorescence polarization, M. tuberculosis H37Rv | P9WHR9 | inhibition, % at 5.96 µM | 0.048% of 320,000 active; in the data active means inhibition above about 38%;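 further: extracellular domain of Rv3671c used as enzyme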
Target sequence (P9WHR9 whole entry, looked up, the tested form may be a part): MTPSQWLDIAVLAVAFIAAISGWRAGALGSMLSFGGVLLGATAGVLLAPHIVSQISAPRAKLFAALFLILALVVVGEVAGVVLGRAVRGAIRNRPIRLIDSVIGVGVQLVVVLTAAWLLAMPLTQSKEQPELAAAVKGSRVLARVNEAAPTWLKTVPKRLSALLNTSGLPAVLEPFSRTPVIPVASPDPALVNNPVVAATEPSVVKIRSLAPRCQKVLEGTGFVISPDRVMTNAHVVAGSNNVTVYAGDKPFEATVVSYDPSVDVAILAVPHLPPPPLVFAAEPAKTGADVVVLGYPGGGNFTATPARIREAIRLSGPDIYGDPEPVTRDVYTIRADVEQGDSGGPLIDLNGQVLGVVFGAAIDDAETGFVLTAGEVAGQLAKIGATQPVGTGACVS
DUSP3 inh: VHR1 phosphatase inhibitors, primary screen, biochemical, absorbance, uHTS. inhibition, % at 13.3 µM. AID 1654, 2009. 0.52% of 290,000 active. Dual specificity protein phosphatase 3 (Homo sapiens), P51452. recombinant VHR phosphatase, pNPP absorbance; in the data active means inhibition above about 50%
Target sequence (P51452 whole entry, looked up): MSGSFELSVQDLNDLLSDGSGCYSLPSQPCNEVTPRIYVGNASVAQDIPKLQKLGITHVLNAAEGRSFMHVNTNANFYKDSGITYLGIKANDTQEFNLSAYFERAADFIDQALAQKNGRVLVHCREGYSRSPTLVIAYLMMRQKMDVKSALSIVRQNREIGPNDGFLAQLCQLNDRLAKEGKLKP
Mtb UGM inh: M. tuberculosis UGM enzyme inhibitors, primary screen, biochemical, fluorescence polarization, single point. 0.06% of 320,000 active. inhibition, % at 10 µM. UDP-galactopyranose mutase (Mycobacterium tuberculosis (strain ATCC 25618 / H37Rv)), …. purified UGM, fluorescence polarization probe displacement; in the data active means inhibition above about 10%, passing the limit was not always enough
Mtb hypoxia rep: PubChem AID 1159583 | M. tuberculosis hypoxia-regulated fluorescent reporter, fluorescence | fluorescence inhibition, % (test concentration not listed) | 0.1% of 300,000 active; in the data active means fluorescence inhibition mostly above about 23%, no sharp cut-off; inactive means mostly below about 17%
Mtb betalactam: beta-lactam sensitization of Mtb H37Rv, H37Rv; M. tuberculosis H37Rv growth with meropenem, percent inhibition; inhibition, % at 25 µM; 0.27% of 330,000 active; call rule not given here;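 further: growth measured after seven days incubation then overnight dye step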
Hits are given with their value; - = inactive; ? = inconclusive; . = not tested or not shown. Hits are enriched below; roughly 0.59% of the tested compounds scored in any of these assays.

SMILES	Rv3671c protease	DUSP3 inh	Mtb UGM inh	Mtb hypoxia rep	Mtb betalactam
Cc1ccc(-c2c(C)sc3nc[nH]c(=O)c23)cc1C	-	53.3	-	-	-
CC1(c2ccccc2)NC(=O)N(CC(=O)N2CCN(S(=O)(=O)c3cccc(C(F)(F)F)c3)CC2)C1=O (stereo unspecified)	.	.	.	-	.
COc1ccc(NC(=O)C2CCCN2S(=O)(=O)c2cccc3nsnc23)c(OC)c1 (stereo unspecified)	-	60	-	-	-
CCCOc1ccc(C(=O)C(CN2CCOCC2)c2ccccc2)cc1 (stereo unspecified)	-	-	-	.	-
CCOc1ccc2[nH]c(SCC(=O)OC)c([N+](=O)[O-])c2c1	-	-	-	-	-
COc1ccc(C2=CSC(N=Cc3ccc(F)cc3)=NN2)cc1	.	.	.	39	.
CC1CN(C(=S)Nc2ccc(Br)cc2)CC(C)O1 (stereo unspecified)	-	-	-	-	-
CCn1cc(CNC(=O)c2ccc(C)s2)cn1	-	57	-	-	-
O=C(COC(=O)C1COc2ccccc2O1)Nc1cccc(F)c1 (stereo unspecified)	-	.	-	27.6	-
CCN(CC)c1ccc2cc(-c3nc4ccccc4n3C)c(=O)oc2c1	-	-	-	-	?
CCc1ccc(NC(=S)NC(=O)c2c(-c3ccccc3Cl)noc2C)cc1	-	-	-	-	-
COc1ccc(Cl)cc1NC(=O)CN1CCCCCC1	-	-	-	-	-
O=C(NCC1CCCO1)c1sc(=S)n2c1[nH]c(=O)c1ccc(C(=O)N3CCCCC3)cc12 (stereo unspecified)	-	-	-	35	-
CCOP(=O)(OCC)/C(C#N)=C/c1cc(OC)ccc1OC	.	52	-	-	-
CCC1CCCCN1CCCNC(=O)CCC(=O)N1CC(C)Oc2ccccc21 (stereo unspecified)	-	52.8	-	-	-
Nc1ccc(C2(c3ccc(N)cc3)c3ccccc3-c3ccccc32)cc1	-	-	-	50	-
COc1ccc(-c2cn3cc(Br)cnc3n2)cc1	-	-	-	-	-
O=C(O)Cn1c(=O)c(-c2ccccc2)nc2ccccc21	-	-	-	-	-
O=C(N/N=C/c1cc2ccccc2nc1Cl)/C(=C/c1cccs1)NC(=O)c1ccccc1	-	52	-	.	-
COc1ccc(NCc2nnc(SCC(=O)Nc3cccc(C)c3)o2)cc1	-	-	-	-	-
CCCc1[nH]n(-c2ccc([N+](=O)[O-])cc2)c(=O)c1C=NCCc1c[nH]c2ccccc12	-	-	-	.	-
O=C(c1cnc2c(c1)COc1ccc(Cl)cc1-2)c1ccccc1O	-	50	-	.	-
Cn1cc(/C=C/c2cc[n+](C)cc2)c2cc(Cl)ccc21	-	-	-	35	-
COc1ccc(-c2nnc(SCc3nc4ccccc4s3)n2C(C)C)cc1	-	-	-	45	-
CN1N=C(C(C)(C)C)CC1=O	-	-	-	.	-
SMILES	Rv3671c protease	DUSP3 inh	Mtb UGM inh	Mtb hypoxia rep	Mtb betalactam
COc1ccccc1N(CC(=O)Nc1cc(C)on1)S(=O)(=O)c1ccc(Cl)cc1	-	-	-	-	-
CC(NC(=S)Nc1ccc(OC(F)F)c(Cl)c1)C(C)(C)C (stereo unspecified)	-	-	-	27.8	-
Cc1cc(C)c(C)c(OCCNCc2ccccc2)c1	-	52	-	-	-
COCCNC(=O)c1oc2ccc3c(c2c1C)C(O)CC(C)(C)O3 (stereo unspecified)	.	56.9	-	-	-
CCOC(=O)NNC(=O)c1[nH]c2ccc(Br)cc2c1-c1ccccc1	-	55	-	-	-
COc1ccc(NC(=S)N(C(C)C)C2CCN(C(C)C)CC2)cc1Cl	-	53	-	.	-
CCc1ccc(OCc2ccc(C(=O)O)o2)cc1	-	-	-	-	-
COc1cccc(/C=N/Nc2nc3ccccc3n3cnnc23)c1	-	51	-	.	-
O=C(Nc1ccc(F)c(Cl)c1)C1CC(=O)n2c(nc3ccccc32)N1 (stereo unspecified)	-	53	-	-	-
Cc1ccc(S(=O)(=O)Nc2c(C)n(C)n(-c3ccccc3)c2=O)cc1C(=O)OC(C)C(=O)N(C)c1ccccc1 (stereo unspecified)	-	-	-	-	-
CS(=O)(=O)N(CC(=O)Nc1ccccc1C(=O)N1CCCC1)c1ccccc1Br	-	-	-	-	-
CC(=O)N1CCC2(CC1)CC(=O)c1cc(OCC(=O)NCc3ccc(C)cc3)ccc1O2	-	-	-	-	-
COCCNC(=O)c1noc2c1CCc1cc(OC)ccc1-2	-	-	-	-	-
Cc1nnc2n(Cc3ccccc3)c(=O)c3c4c(sc3n12)CCCC4	.	-	.	.	.
O=C(CSc1ccccc1)Nc1ccc2c(c1)OCO2	-	-	-	-	-
COc1cccc(C2CC(c3cccs3)=NN2C(=O)CSc2nc3c(cnn3-c3ccc(F)cc3)c(=O)[nH]2)c1OC (stereo unspecified)	-	-	-	-	-
CCN(CC)c1ccc2cc(S(=O)(=O)c3ccc(Cl)cc3)c(=O)oc2c1	-	-	19.9	.	-
COC(=O)c1ccc(-c2cc(C(=O)O)c3cc4c(cc3n2)OCCO4)cc1	-	52	-	.	-
Cc1ccc(NC(=S)Nc2ccc(OC(F)F)c(Cl)c2)cc1Cl	-	-	-	-	-
CCN1CCSc2ccc(C(=O)NCc3ccc(OC(C)C)cc3)cc21	-	52.8	-	-	-
CC(=O)c1ccccc1C(=O)N1CCCC(CCC(=O)N2CCN(c3ccccn3)CC2)C1 (stereo unspecified)	-	-	-	-	?
CCn1cc(/C=C(\NC(=O)c2ccc(OC)c(OC)c2)C(=O)N2CCN(C)CC2)c2ccccc21	-	57	-	-	-
CCn1c(C(=O)O)c(CC(=O)Nc2ccc(Br)cc2C)c2ccccc21	-	57.3	-	-	-
CCCN1CCN(C(=O)c2ccc(CS(=O)c3ccc(Cl)cc3)o2)CC1 (stereo unspecified)	-	56.7	-	-	-
CCOC(=O)N1CCN(S(=O)(=O)N2CCCC(C(=O)NCCc3ccc(OCC)c(OCC)c3)C2)CC1 (stereo unspecified)	-	56.8	-	-	-
SMILES	Rv3671c protease	DUSP3 inh	Mtb UGM inh	Mtb hypoxia rep	Mtb betalactam
NC(=O)c1c(NC(=O)C2COc3ccccc3O2)sc2c1CCN(Cc1ccccc1)C2 (stereo unspecified)	-	-	19	-	-
CCCCCCc1cc2cc(S(=O)(=O)c3ccc(Cl)cc3)c(=O)oc2cc1O	-	-	-	.	-
CCc1nonc1NC(=O)c1oc2ccccc2c1C	-	50	-	-	-
Cc1cc(C)cc(C(=O)Nc2c3c(nn2C(C)(C)C)CS(=O)(=O)C3)c1	-	51.3	-	-	-
O=C(Nc1ccccc1)c1ccccc1O	-	-	-	-	-
C/C(=N/OC(=O)c1ccc(C)cc1)c1ccc(N2C(=O)C3CCCCC3C2=O)cc1 (stereo unspecified)	-	-	-	.	-
COc1ccc(C)cc1NC(=O)c1cc(S(=O)(=O)N2CCCC2)cn1C	-	-	-	-	-
Cc1ccc(NC(=O)c2ccccc2O)cc1	-	54	-	-	-
COc1ccc2nc3ccccc3nc2c1NC(=O)c1ccc(Cl)cc1Cl	-	-	36.5	-	-
